# Over roughly 18,000 sequences, “log2 normalized intensity” has its median near 0.36; the highest 2% begin near 7.3. What follows is part of a selection rich in the highest values, with near analogues and random picks from the rest.
# Target: T1, HNF4alpha8 (COS-7 nuclear extract) (Homo sapiens, UniProt P41235-5 1-452)
# T1 sequence: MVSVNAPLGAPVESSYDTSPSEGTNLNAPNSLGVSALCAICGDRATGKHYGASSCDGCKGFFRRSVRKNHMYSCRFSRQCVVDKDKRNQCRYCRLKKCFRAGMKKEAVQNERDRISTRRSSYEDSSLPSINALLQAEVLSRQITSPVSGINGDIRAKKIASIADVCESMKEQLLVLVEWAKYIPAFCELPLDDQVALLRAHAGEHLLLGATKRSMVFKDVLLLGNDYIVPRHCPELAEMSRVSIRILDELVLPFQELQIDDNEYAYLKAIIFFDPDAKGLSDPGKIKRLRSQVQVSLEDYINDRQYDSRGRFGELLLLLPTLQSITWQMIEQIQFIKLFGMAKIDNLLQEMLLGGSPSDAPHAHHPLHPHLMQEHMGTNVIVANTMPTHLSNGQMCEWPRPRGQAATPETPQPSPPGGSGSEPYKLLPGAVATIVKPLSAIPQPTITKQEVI
# Assay: protein-binding microarray; COS-7 nuclear extract on double-stranded Agilent 4x180k PBM; binding buffer, salt, pH and temperature not given in the material; high values mean tight binding
# Conditions: chain copies: 2; label: 3' end of strand 1 on the slide; dsDNA, one strand shown
# Summary of the method: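 Nuclear extracts of COS-7 cells transiently transfected with a human HNF4α isoform were applied to a custom Agilent SurePrint G3 4x180k array bearing ~44,000 double-stranded ~60-nt test sequences, each in quadruplicate. The bound protein was imaged on an Agilent G2565CA scanner at 2-µm resolution. Binding signal is the normalized, background-corrected gProcessedSignal from Agilent software.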
row,Sequence,binding signal [log2 normalized intensity]
1,TGCCTCTTTTCTGCTTTTGGAATTTGACCTGCCTAGGGAGATTAGAGTATCGGTCGA,8.78
2,AAAATATGGACTTTGGAATTAAGAAAAGCTGCCTAGGGAGATTAGAGTATCGGTCGA,5.77
3,GCTGATGCAGAGGGTGCAAAGTTTTTAAAGGCCTAGGGAGATTAGAGTATCGGTCGA,1.28
4,TGGCGTATGCAGCAGGGCAGCAGCCTGACCGCCTAGGGAGATTAGAGTATCGGTCGA,0.823
5,CCAATTCACAGAACTCCCTAAGTGGCCTCAGCCTAGGGAGATTAGAGTATCGGTCGA,0.0537
6,GGTACTGGAAACTGGGCAAGGTCCATTACGGCCTAGGGAGATTAGAGTATCGGTCGA,3.56
7,TCTAGATGGGGTTGAGCAGACTAAAGGACTGCCTAGGGAGATTAGAGTATCGGTCGA,-0.482
8,GGATAATGTGCCCTTTGTACCTGGGGCAAAGCCTAGGGAGATTAGAGTATCGGTCGA,5.83
9,AGAATGTGGTTCTTTTCATTAAATATTTAAGCCTAGGGAGATTAGAGTATCGGTCGA,0.534
10,GTCTGTTGACCTTTGGCCAAGGGCAGTGTTGCCTAGGGAGATTAGAGTATCGGTCGA,7.73
11,ACCCAGGTGTGTTGCAACTTTGACTATAGCGCCTAGGGAGATTAGAGTATCGGTCGA,0.342
12,GGGGAGGGCATGGACTTTGGAATTAAGGAGGCCTAGGGAGATTAGAGTATCGGTCGA,5.91
13,GACTGACCTTTGATCATTTGAGGGTGACACGCCTAGGGAGATTAGAGTATCGGTCGA,6.1
14,ATGACCTCTTTTAGTAACTGACTTTAACTTGCCTAGGGAGATTAGAGTATCGGTCGA,1.03
15,GGTGATGTGAACCTCGATCCCTGGCTAAGGGCCTAGGGAGATTAGAGTATCGGTCGA,2.38
16,GAGAGAGAGAGAGGTGGGCAAAGGTCTCAAGCCTAGGGAGATTAGAGTATCGGTCGA,3.68
17,TGTGAAGAGTGTGGACTTTCACCTCCACCAGCCTAGGGAGATTAGAGTATCGGTCGA,6.7
18,ATCACTGAAGCGACCCCTCGAGGCAACCTTGCCTAGGGAGATTAGAGTATCGGTCGA,1.75
19,AGCCGTCTGGTAAATTTCTAACACTCCCCAGCCTAGGGAGATTAGAGTATCGGTCGA,2.15
20,TGGACTTTGATCCTGATGACTGCAGAGCTTGCCTAGGGAGATTAGAGTATCGGTCGA,6.16
21,CTTCTTTGAAAGTTTGGTGGACTTTGGCCGGCCTAGGGAGATTAGAGTATCGGTCGA,10.1
22,CTATGACCTTTCACCTTTTAGCTTGGCATGGCCTAGGGAGATTAGAGTATCGGTCGA,5.08
23,TCATTGATGAGTGACCTTTGACCTCAGAGAGCCTAGGGAGATTAGAGTATCGGTCGA,10.5

row,Sequence,binding signal [log2 normalized intensity]
1,TTTGATGGACATTGCTGGTGGTGGTAGATCGCCTAGGGAGATTAGAGTATCGGTCGA,1.45
2,CTTAGCAGTGGGAGACAGGCATTAACCCTTGCCTAGGGAGATTAGAGTATCGGTCGA,1.74
3,GGGTCATGCTGGTCTCCTTGCCCCACCCCCGCCTAGGGAGATTAGAGTATCGGTCGA,5.73
4,CTTTGGACTTTCAAAAGTTAAGGTCAAGACGCCTAGGGAGATTAGAGTATCGGTCGA,2.78
5,GACTATTTTATTTTCCCCCTTTGAAGTCTGGCCTAGGGAGATTAGAGTATCGGTCGA,3.2
6,TTACCCTGCAGTGTGACCTTTGCCTTCTTGGCCTAGGGAGATTAGAGTATCGGTCGA,8.09
7,CATCTGAACTCTTCATGGACTCCTCTTATCGCCTAGGGAGATTAGAGTATCGGTCGA,2.06
8,GTCTAGCGCAAATGATCAAAGGTTGGTTTTGCCTAGGGAGATTAGAGTATCGGTCGA,4.43
9,TAGGTACTATTATTAGAGTCCCTTTTTTAGGCCTAGGGAGATTAGAGTATCGGTCGA,0.509
10,GAAAATATTTCTCTGAACTTTGACCTATAGGCCTAGGGAGATTAGAGTATCGGTCGA,9.31
11,TTTGGAATTCCCTGCAAGGACAAAGGTCATGCCTAGGGAGATTAGAGTATCGGTCGA,7.71
12,CTTGGCTGTGCTGCCCTTTGCCCTTTGGGAGCCTAGGGAGATTAGAGTATCGGTCGA,7.91
13,GGAAAGAACAGGTCAAAGGTCAGTTTCTTTGCCTAGGGAGATTAGAGTATCGGTCGA,7.69
14,GCTTGTTCTCTCCCCCAACCCCACCTTCATGCCTAGGGAGATTAGAGTATCGGTCGA,4.61
15,CTTATCTACTTTAAGATTTGACCCTTGGCCGCCTAGGGAGATTAGAGTATCGGTCGA,7.78
16,CCCATCCCAGAGGTCAAACTATCTGAGGTGGCCTAGGGAGATTAGAGTATCGGTCGA,1.93
17,TACATTGAACTTTGAACACCTCTTCTTTCTGCCTAGGGAGATTAGAGTATCGGTCGA,5.51
18,TGTCAGGAACAACTTCGGGAATCTGACCTTGCCTAGGGAGATTAGAGTATCGGTCGA,4.3
19,ATGGTGACCATGTGATGTGAAGAGTGTGGAGCCTAGGGAGATTAGAGTATCGGTCGA,1.31
20,TCAGGGGTCAATGTGCACATTCGAAGTTTTGCCTAGGGAGATTAGAGTATCGGTCGA,4.86
21,CCAGTGAGACCCATTTTGGACTTTGACCTCGCCTAGGGAGATTAGAGTATCGGTCGA,11.8
22,TATCTTGTGACCTTTGACTCATTATCCCCCGCCTAGGGAGATTAGAGTATCGGTCGA,7.09
23,CTCAAAGTCTAACCCAACTAAGAACACAGTGCCTAGGGAGATTAGAGTATCGGTCGA,1.24

row,Sequence,binding signal [log2 normalized intensity]
1,GGAGTGTGGGGTGGTGTCAGGAGTACAGGTGCCTAGGGAGATTAGAGTATCGGTCGA,1.12
2,AAGAAGAGCTCAGTCACAGCAGTGGACTTTGCCTAGGGAGATTAGAGTATCGGTCGA,7.41
3,GTGCTATCTCAGCTCACTGTAACCTTTGCCGCCTAGGGAGATTAGAGTATCGGTCGA,4.68
4,AAGGTTGGTTTTTGGAGACAGGAGTAGTCAGCCTAGGGAGATTAGAGTATCGGTCGA,0.982
5,TTATCATTACTTCTCAACTGATATGGCTCTGCCTAGGGAGATTAGAGTATCGGTCGA,0.393
6,ACATTTTTATCCTTTTTTGAAGGTTAAAGTGCCTAGGGAGATTAGAGTATCGGTCGA,3
7,GGGAAGCAGTGAGGGTGGGTTCAAAGGTCAGCCTAGGGAGATTAGAGTATCGGTCGA,8.86
8,ATTATCTGCTTTTATGACCTTTGACTGCAGGCCTAGGGAGATTAGAGTATCGGTCGA,7.32
9,CTTGACCTTTGATCCAGGCTCAGTGGGCGTGCCTAGGGAGATTAGAGTATCGGTCGA,5.72
10,GAATCTACAGAATTCTCATGGAGGACTTTGGCCTAGGGAGATTAGAGTATCGGTCGA,3.31
11,GCCACGGTCAGCAATGTGGACTTTGTCCTGGCCTAGGGAGATTAGAGTATCGGTCGA,10.2
12,GCCAAGGGCAGTGTTTGCCCAGCTTGAATCGCCTAGGGAGATTAGAGTATCGGTCGA,-0.771
13,TCCCTGAAGGCCAGGCAGCACAATTTGTGTGCCTAGGGAGATTAGAGTATCGGTCGA,-0.959
14,TGATAAAGGGGGCAAAGGGCATGGGCAGCTGCCTAGGGAGATTAGAGTATCGGTCGA,4.41
15,CAAGTTGGTTTACATTCTTAGAAGATAAAGGCCTAGGGAGATTAGAGTATCGGTCGA,0.323
16,TACTGGGGATGGACTTTGGCCCTCAGCCCAGCCTAGGGAGATTAGAGTATCGGTCGA,9.48
17,CCACTTTGAATCAGGAGAGCATCTGAGTGTGCCTAGGGAGATTAGAGTATCGGTCGA,0.742
18,CCTGGTGACCTTTGTTTGGTCAAATACCTAGCCTAGGGAGATTAGAGTATCGGTCGA,3.66
19,CCCATCCGCAGTGGGAGAGCAAGGGTCAAGGCCTAGGGAGATTAGAGTATCGGTCGA,4.51
20,ACCTCTGTAATAACTGCAGTGCCACTCGGGGCCTAGGGAGATTAGAGTATCGGTCGA,-0.418
21,GGGAAGCTGTGTGAAGTGACTTGCCCTGTTGCCTAGGGAGATTAGAGTATCGGTCGA,2.3
22,ATCAAAGGCTTCTAGAAGAGGTTAAAGACCGCCTAGGGAGATTAGAGTATCGGTCGA,1.58
23,CCACTGCGACCTTTGCCCTCCCTAAATCCAGCCTAGGGAGATTAGAGTATCGGTCGA,7.84

row,Sequence,binding signal [log2 normalized intensity]
1,TTTGAACACCTCTTCTTTCTTCTCTGGTACGCCTAGGGAGATTAGAGTATCGGTCGA,1.8
2,ATTCTTTGCCATGACCTTTGAAGCCCAGAAGCCTAGGGAGATTAGAGTATCGGTCGA,5.57
3,TATCAGTGTTGACCTCTGGACCTCATCTTCGCCTAGGGAGATTAGAGTATCGGTCGA,6.23
4,TGTCTTCTGACCTTTGGCAATATCTCCCAGGCCTAGGGAGATTAGAGTATCGGTCGA,3.96
5,CTACAGGGTATGAATTTAACCTTTGCTCTCGCCTAGGGAGATTAGAGTATCGGTCGA,7.57
6,TATCTGGTTCAAAGGTCATTTCTGCTTGCAGCCTAGGGAGATTAGAGTATCGGTCGA,6.43
7,CAGCAACACTCTACTACTTGACCTTTGAAAGCCTAGGGAGATTAGAGTATCGGTCGA,6.62
8,AGCATGTTTGGTGACCCGTGACCCTCAGGAGCCTAGGGAGATTAGAGTATCGGTCGA,3.82
9,CTTTTTGACCTTGCAGTGGCAAGGCAAAAGGCCTAGGGAGATTAGAGTATCGGTCGA,2.28
10,TTACCATATTTACTTATGGTTTGACCCTGCGCCTAGGGAGATTAGAGTATCGGTCGA,5.23
11,CACAGCTCGACCTTTGACCTTCGGCTTCCCGCCTAGGGAGATTAGAGTATCGGTCGA,9.06
12,CAAACGAGACTTTGGACTTTGGACTTGGGAGCCTAGGGAGATTAGAGTATCGGTCGA,10.9
13,TTGTGAGTCCAAAGGTCAGCCGGGGAAGGTGCCTAGGGAGATTAGAGTATCGGTCGA,7.55
14,CCCCATATCCAGTCAATCCCGTGGACTTTGGCCTAGGGAGATTAGAGTATCGGTCGA,6.13
15,TTCCTCCAGCCTGTCGGAATTTGCCCTGTGGCCTAGGGAGATTAGAGTATCGGTCGA,5.15
16,GTGCTCCTCCCCATCTCAGCCTCTCAGGTCGCCTAGGGAGATTAGAGTATCGGTCGA,1.84
17,ATTTGGACTTTTACTCTTAGAGATAATGGGGCCTAGGGAGATTAGAGTATCGGTCGA,2.47
18,AGGTGACCTTTGCTCCGGTTCCCAATAAGTGCCTAGGGAGATTAGAGTATCGGTCGA,5.71
19,GAACAGTCCTACAAATGATCAAAGGTTGGTGCCTAGGGAGATTAGAGTATCGGTCGA,3.74
20,TAGGTTTGTGAGTCCAAAGGTCAGCCGGGGGCCTAGGGAGATTAGAGTATCGGTCGA,8.36
21,GAGAAGTGAACTTTGCCCTCTCTTTCTGGAGCCTAGGGAGATTAGAGTATCGGTCGA,8.26
